Inconclusive results are not listed. Entries that show only a call come without a potency. Active and inactive are the calls of the source. The call rests on the fitted dose curve. Square brackets hold non-standard residues; d marks the D form. Peptide text beside a SMILES is read from it. * marks the point of attachment. Sta = CC(C)C[C@H](N)[C@@H](O)CC(=O)O; Isovaleryl = CC(C)CC(=O)*
Potency means the concentration at half of the fitted maximal effect.

A short description of this test: Nuclear factor erythroid 2-related factor 2/antioxidant responsive element (Nrf2/ARE) small molecule agonists: luciferase reporter gene qHTS assay in human keratinocytes (AID 1919969). Further: nearly all actives have a fitted effect of over 35% in size. The conditions noted are these: KeratinoSens HaCaT ARE-luciferase, luminescence, 24 h; series mostly up to 92.4 µM. An excerpt: National Center for Advancing Translational Sciences [NCATS]
Division of Preclinical Innovation [DPI]
U.S. Environmental Protection Agency [EPA]
National Institutes of Environmental Health Sciences [NIEHS]
National Toxicology Program [NTP]
U.S. Food and Drug Administration [FDA]
Oxidative stress has been implicated in the pathogenesis of a variety of diseases ranging from cancer to neurodegeneration. The antioxidant response element (ARE) signaling pathway plays an important role in the amelioration of oxidative stress. The KeratinoSens (Givaudan, Switzerland) is an in vitro test method which quantifies luciferase induction as a measure of activation of Keap1-Nrf2-antioxidationt/electrophile response element (ARE) dependant pathway in HaCaT human keratinocytes stably transfected with a selectable plasmid. The KeratinoSens assay is a cell-based assay with a reporter cell line to detect potential skin sensitizers by their ability to induce the Nrf2/ARE-response. The activation of the report gene under culture conditions can be detected by ONE-Glo Luciferase Assay System (Promega, Madison, WI). This cell line has been used to screen the Tox21 10K compound library to identify agonists that induce oxidative stress. The cytotoxicity of the Tox21 compound library against the KS-ARE cell line was tested in parallel by measuring the cell viability using CellTiter- Fluor assay system (Promega, Madison, WI) in the same wells.
HaCaT derived cell line KeratinoSens were dispensed at 1,500 cells/5uL/well in 1536-well white wall/solid bottom plates using a Multidrop Combi (ThermoFisher Scientific, Waltham, MA) dispenser. After the assay plates were incubated at 37 C/5% CO2 for 5 h, 23 nL of compounds dissolved in DMSO, positive controls or DMSO only was transferred to the assay plate by a pintool workstation (Kalypsys, San Diego, CA). The plates were incubated at 37 C/5% CO2 for 23 h, followed by addition of 1uL/well of CellTiter-Fluor reagent into the assay plates using a Flying Reagent Dispenser (Aurora Discovery, San Diego, CA) for cell viability readout that measures cytotoxicity. After 1 h incubation at 37 C/5% CO2 the fluorescence intensity was measured using a ViewLux (PerkinElmer, Shelton, CT) plate reader. Then 4uL/well of One-Glo were added using a Flying Reagent Dispenser. After the plates were incubated at room temperature for 30 min, the luminescence intensity in the assay plates was measured using ViewLux plate reader.
A general note: Reporter assays use an easily measured gene product as a stand-in for the process of interest.
For the compound `C=CCCCC`, the Potency entry was “inactive”.

On to `COc1ccc(CCN(C)CCCC(C#N)(c2cc(OC)c(OC)c(OC)c2)C(C)C)cc1OC` (stereo not given), for which the Potency entry is “inactive”.

In the case of `CC(C)C(=O)OC/C=C/c1ccccc1`, the Potency result was “inactive”.

As to `CCOC(=O)/C=C/C(=O)O`, the Potency is 61.1 µM (active).

For the compound `Cc1oc(-c2ccccc2)nc1CCC(=O)c1ccc(CC2SC(=O)NC2=O)cc1` (stereo not given), the Potency result was “inactive”.

Turning to `C=C(C)C(=O)OC1CC(C)CC(C)(C)C1` (stereo not given), the Potency entry was “inactive”.

In the case of `COCCO`, the Potency entry was “inactive”.

For `Nc1nc(-c2ccc([N+](=O)[O-])cc2)cs1`, the Potency result is “inactive”.

Turning to `CCCCCCCCCCCCN1CCOCC1`, the Potency entry is “inactive”.

As to `CCOC(=O)c1ccc(OC(=O)CCCCCN=C(N)N)cc1`, the Potency entry was “inactive”.

Take `COc1cc2c(cc1OC)C(=O)CC2`: the Potency entry is “inactive”.

As to `CCc1cccc(CC)c1`, the Potency result was “inactive”.

For `NC(=O)C(=O)N/N=C/c1ccc([N+](=O)[O-])o1`, the Potency is 29.8 µM (active).

Take `C1=C\CC/C=C\CC/1`: the Potency entry is “inactive”.

Turning to `CCOC(=O)C1=C(C)NC(C)=C(C(=O)OC)C1c1cccc(Cl)c1Cl` (stereo not given), the Potency result was “inactive”.

Turning to `CCc1ccc(CC)cc1`, the Potency entry is “inactive”.

Turning to `O=c1cc(-c2ccccc2)oc2ccc3ccccc3c12`, the Potency was 0.486 µM (active).

As to `CC(=O)Oc1ccc(C(C)=O)cc1`, the Potency result was “inactive”.

With `CCCCCCCCCCCSCC(=O)O`, the Potency entry is “inactive”.

Consider `CCC1=C(C)CN(C(=O)NCCc2ccc(S(=O)(=O)NC(=O)NC3CCC(C)CC3)cc2)C1=O` (stereo not given), for which the Potency result was “inactive”.

Take `C=C[Si](C)(C)O[Si](C)(C)C=C`: the Potency entry was “inactive”.

On to `COc1ccc(OC)c(OC)c1`, for which the Potency entry is “inactive”.

On to `CCCCOc1cc(C(=O)OCCN(CC)CC)ccc1N`, for which the Potency entry was “inactive”.

For `CCCCCN=C(N)N/N=C/c1c[nH]c2ccc(OC)cc12`, the Potency entry was “inactive”.

For the compound `CC(C)CC(=O)N[C@H](C(=O)N[C@H](C(=O)N[C@@H](CC(C)C)[C@@H](O)CC(=O)N[C@@H](C)C(=O)N[C@@H](CC(C)C)[C@@H](O)CC(=O)O)C(C)C)C(C)C` (Isovaleryl-VV[Sta]A[Sta]-OH), the Potency entry was “inactive”.

For the compound `CCOC(=O)Oc1ccc(CCNC(=O)[C@H](CCSC)NC(C)=O)cc1OC(=O)OCC`, the Potency entry is “inactive”.

Consider `CCc1cc(Cc2cc(CC)cc(C(C)(C)C)c2O)c(O)c(C(C)(C)C)c1`, for which the Potency result is “inactive”.

Regarding `CCO`, the Potency entry is “inactive”.

As for `CC(C)(C)NCCNC(C)(C)C`, the Potency result was “inactive”.

For the compound `NS(=O)(=O)c1cc(C2(O)NC(=O)c3ccccc32)ccc1Cl` (stereo not given), the Potency result was “inactive”.

On to `O=P(O)(O)Oc1ccccc1`, for which the Potency entry was “inactive”.

With `O=C1O[C@@H]2[C@@H](O)[C@H](O)O[C@@H]2[C@H]1O`, the Potency result was “inactive”.

`CC1(C)S[C@@H]2[C@H](NC(=O)C(C(=O)O)c3ccccc3)C(=O)N2[C@H]1C(=O)O` (stereo not given in full): the Potency entry is “inactive”.

With `CCCCCCC(CO)CCCC` (stereo not given), the Potency entry was “inactive”.

`CC(C)COC(=O)COc1cc(Cl)c(Cl)cc1Cl`: the Potency result was “inactive”.

In the case of `CN1CC(=O)NC1=N`, the Potency result was “inactive”.

For `CN(Cc1cc(Br)cc(Br)c1N)C1CCCCC1`, the Potency result is “inactive”.

With `C=C(C)C(=O)OCCCC`, the Potency result was “inactive”.

Turning to `OCC(CO)(CO)COCC(CO)(CO)CO`, the Potency entry is “inactive”.

On to `C=CC(=O)OCCOCC(CC)(COCCOC(=O)C=C)COCCOC(=O)C=C`, for which the Potency is 12.7 µM (active).

The values above are taken from PubChem BioAssay (Tox21).
